In PubChem BioAssay (Tox21):
Several values for one entry are separate records, joined by “and”; a condition that tells them apart may be missing. Equal entries are not always repeated. Results filed as inconclusive are left out. Activity calls are given as the source filed them. Unless noted, the call rests on the fitted dose curve; in most records, active means well fitted curve in the direction sought with a large enough effect in the repeat runs; inconclusive means weak or mixed curves; inactive means no such curve, though single readings can be large; an effect the other way counts as inactive or inconclusive.

What was measured:
[1] = qHTS assay to identify small molecule antagonists of the estrogen related receptor (ERR) signaling pathway from Tox21 library - cell viability counter screen (AID 1224834); further: nearly all actives have a fitted effect of over 30% in size; further: potency means the concentration at half of the fitted maximal effect
In short: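 ERR reporter cells were plated 6 h before compound addition, then exposed to test compounds in DMSO for 17.5 h at 37 C. Viability was read as CellTiter-Fluor fluorescence after a 30-minute incubation at 37 C.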

[2] = target: Luciferin 4-monooxygenase (Photinus pyralis) (UniProt P08659); assay: qHTS assay to identify small molecule inhibitors of firefly luciferase (AID 1224835); further: nearly all actives have a fitted effect of over 25% in size; further: potency means the concentration at half of the fitted maximal effect; on activity change, negative = inhibition: series mostly up to about 120 µM
In short: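 Quantitative HTS format; KM concentrations of both substrates. Purified P. pyralis FLuc activity quantified from luminescence images.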

[3] = qHTS assay to identify small molecule agonists of the constitutive androstane receptor (CAR) signaling pathway - cell viability counter screen (AID 1224836); further: nearly all actives have a fitted effect of over 45% in size; further: potency means the concentration at half of the fitted maximal effect; on viability change, negative = cytotoxic: series mostly up to about 92 µM
In short: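 Double-stable HepG2 hepatoma cells (hCAR plus CYP2B6-2.2kb) are treated for 23 h at 37 C with test compounds in 15-point concentration series. PK11195 at 0.75 uM final is co-added. Cell viability is quantified by CellTiter-Fluor.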

[4] = qHTS assay to identify small molecule antagonists of the constitutive androstane receptor (CAR) signaling pathway - cell viability counter screen (AID 1224837); further: nearly all actives have a fitted effect of over 45% in size; further: potency means the concentration at half of the fitted maximal effect; on activity change, negative = cytotoxicity: series mostly up to about 92 µM
In short: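 HepG2 cells stably expressing hCAR and a CYP2B6-2.2kb reporter were plated and pre-incubated 4 hr at 37 C/5% CO2, then given compounds at 15 concentrations plus 50 nM CITCO (final). After 23 hr, viability was read by CellTiter-Fluor fluorescence.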

[5] = target: Nuclear receptor subfamily 1 group I member 3 (Homo sapiens) (UniProt Q14994); assay: qHTS assay to identify small molecule antagonists of the constitutive androstane receptor (CAR) signaling pathway (AID 1224838); further: nearly all actives have a fitted effect of over 40% in size; further: potency means the concentration at half of the fitted maximal effect
In short: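 HepG2 cells stably co-transfected with hCAR and a CYP2B6-2.2kb luciferase reporter were seeded 4 h before compound addition at 15 concentrations. Cells were stimulated with 50 nM CITCO (final) for 24 h at 37 C; luciferase luminescence was then read.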

[6] = target: Nuclear receptor subfamily 1 group I member 3 (Homo sapiens) (UniProt Q14994); assay: qHTS assay to identify small molecule agonists of the constitutive androstane receptor (CAR) signaling pathway (AID 1224839); further: nearly all actives have a fitted effect of over 15% in size; further: potency means the concentration at half of the fitted maximal effect;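 on activation: HepG2 cells stably carrying human CAR and a CYP2B6 luciferase reporter; series mostly up to about 92 µM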
In short: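 Readout: firefly luciferase luminescence via ONE-Glo. System: HepG2 double-stable for hCAR and CYP2B6-2.2kb. Conditions: 15-point compound titration, PK11195 at 0.75 uM final, 24 h incubation.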

[7] = qHTS assay to identify small molecule antagonists of the estrogen related receptor signaling pathway with the pleiotropic PPARgamma coactivator (PGC) from Tox21 10K library - cell viability counter screen (AID 1224840; active means well fitted cell-killing curve with a large enough effect in the repeat runs, not every such curve was filed as active; further: nearly all actives have a fitted effect of over 40% in size)
In short: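 PGC/ERR cells were seeded at 2,000 cells/well and left 6 hours at 37 C/5% CO2 before pin-tool addition of compounds in DMSO. After 17.5 hours at 37 C, CellTiter-Fluor was added and fluorescence read 30 minutes later.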

[8] = qHTS assay to identify small molecule agonists of the estrogen related receptor signaling pathway with the pleiotropic PPARgamma coactivator (PGC) (AID 1224823); further: potency means the concentration at half of the fitted maximal effect
In short: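 PGC/ERR reporter cells seeded 6 h, then exposed to compounds (23 nL in DMSO) for 18 h at 37 C. One-Glo luciferase luminescence read after 30 min at room temperature.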

[9] = qHTS assay to identify small molecule antagonists of the estrogen related receptor signaling pathway with the pleiotropic PPARgamma coactivator (PGC) from Tox21 10K library (AID 1224841; call rule not given here; further: actives are mostly falling curves and most rising ones were filed inactive; nearly all actives have a fitted effect of over 50% in size; further: potency means the concentration at half of the fitted maximal effect; on activity, negative = inhibition: series mostly up to about 92 µM)
In short: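 PGC/ERR reporter cells were seeded at 2,000 cells/well and held 6 hours at 37 C/5% CO2 before pin-tool addition of compounds in DMSO. After 18 hours at 37 C, One-Glo was added and luminescence read after 30 minutes at room temperature.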

[10] = qHTS assay to identify small molecule agonists of the estrogen related receptor signaling pathway with the pleiotropic PPARgamma coactivator (PGC) from Tox21 10K library (AID 1224842); further: nearly all actives have a fitted effect of over 15% in size; further: potency means the concentration at half of the fitted maximal effect
In short: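 PGC/ERR reporter cells (NTP line) were seeded 2,000 per well, rested 6 h at 37 C/5% CO2, then pin-dosed with compounds in DMSO for 18 h at 37 C; luciferase read by One-Glo luminescence after 30 min at room temperature.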
On the % scale 0 is the no-effect control and ±100 the full control effect.

Chain of Luciferin 4-monooxygenase (Photinus pyralis) (P08659 whole entry, looked up): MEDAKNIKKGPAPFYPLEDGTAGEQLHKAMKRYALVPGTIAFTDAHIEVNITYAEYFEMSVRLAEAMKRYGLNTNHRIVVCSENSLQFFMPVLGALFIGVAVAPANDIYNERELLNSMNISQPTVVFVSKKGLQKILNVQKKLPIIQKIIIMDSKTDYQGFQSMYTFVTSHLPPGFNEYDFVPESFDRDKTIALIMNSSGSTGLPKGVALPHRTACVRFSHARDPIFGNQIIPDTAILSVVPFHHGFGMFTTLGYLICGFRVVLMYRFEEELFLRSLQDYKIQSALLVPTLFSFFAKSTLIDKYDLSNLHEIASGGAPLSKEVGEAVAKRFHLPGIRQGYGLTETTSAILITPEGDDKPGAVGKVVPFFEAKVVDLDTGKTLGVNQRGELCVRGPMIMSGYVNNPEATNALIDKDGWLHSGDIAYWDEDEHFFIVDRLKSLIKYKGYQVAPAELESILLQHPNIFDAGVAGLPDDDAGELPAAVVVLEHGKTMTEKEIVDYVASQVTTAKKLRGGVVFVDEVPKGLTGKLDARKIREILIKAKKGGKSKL
Chain of Nuclear receptor subfamily 1 group I member 3 (Homo sapiens) (Q14994 whole entry, looked up): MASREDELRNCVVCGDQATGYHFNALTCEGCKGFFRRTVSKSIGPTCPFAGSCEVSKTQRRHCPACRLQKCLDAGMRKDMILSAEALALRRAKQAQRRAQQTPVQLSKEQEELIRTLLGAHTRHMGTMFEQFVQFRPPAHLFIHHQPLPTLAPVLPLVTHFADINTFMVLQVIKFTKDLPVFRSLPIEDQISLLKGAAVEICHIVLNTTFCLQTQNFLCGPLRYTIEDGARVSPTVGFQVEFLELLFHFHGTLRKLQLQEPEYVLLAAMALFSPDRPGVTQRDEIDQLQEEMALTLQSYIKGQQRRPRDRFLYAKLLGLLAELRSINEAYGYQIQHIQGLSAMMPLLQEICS

CCCCCC=CCC=CCCCCCCCC(=O)OCC
inactive: Potency [1] | Potency [2] | Potency [3] | Potency [4] | Potency [5] | Potency [6] | Potency [7]

CCCCCCCCCOC(C)=O
inactive: Potency [1] | Potency [2] | Potency [3] | Potency [4] | Potency [5] | Potency [6] | Potency [7]

C/C(=N/NC(=O)c1ccncc1)C(=O)O
inactive: Potency [1] | Potency [2] | Potency [3] | Potency [4] | Potency [5] | Potency [6] | Potency [7]

Cc1cc(OI)c(C(C)C)cc1-c1cc(C(C)C)c(OI)cc1C
inactive: Potency [1] | Potency [2] | Potency [3] | Potency [4] | Potency [5] | Potency [6] | Potency [7]

Cc1cc(O)c(C(C)C)cc1Cl
inactive: Potency [1] | Potency [2] | Potency [3] | Potency [4] | Potency [5] | Potency [6] | Potency [7]

CCCCCCCC/C=C\CCCCCCCC(=O)OC(CO)CO
inactive: Potency [1] | Potency [2] | Potency [3] | Potency [4] | Potency [5] | Potency [6] | Potency [7]

CCCCCCCC/C=C\CCCCCCCC(=O)OC
inactive: Potency [1] | Potency [2] | Potency [3] | Potency [4] | Potency [5] | Potency [6] | Potency [7]

COCCOC(=O)C1=C(C)NC(C)=C(C(=O)OC/C=C/c2ccccc2)C1c1cccc([N+](=O)[O-])c1 (stereo unspecified)
active: Potency [9] 23.7 µM
inactive: Potency [8] | Potency [2] | Potency [3] | Potency [5] | Potency [10]

Nc1ccc(C(=O)OCCCOC(=O)c2ccc(N)cc2)cc1
inactive: Potency [1] | Potency [2] | Potency [3] | Potency [4] | Potency [5]
active: Potency [6] 30.6 µM

CCC(C)(C)C1CCC(O)CC1 (stereo unspecified)
active: Potency [2] 79.6 µM
inactive: Potency [1] | Potency [3] | Potency [4] | Potency [5] | Potency [6] | Potency [7]

COc1cc2c(cc1OC)-c1cc(=Nc3c(C)cc(C)cc3C)n(C)c(=O)n1CC2
inactive: Potency [8] | Potency [2] | Potency [3] | Potency [5] | Potency [7] | Potency [9]

Nc1c(I)cc(I)c(C(=O)N(CCC(=O)O)c2ccccc2)c1I
inactive: Potency [1] | Potency [2] | Potency [3] | Potency [4] | Potency [5] | Potency [6] | Potency [7]

CCCc1c(OCCCOc2ccc(OCC(=O)O)cc2)ccc(C(C)=O)c1O
inactive: Potency [8] | Potency [1] | Potency [3] | Potency [4] | Potency [7] | Potency [9]

CC1(C)C2=CCCC(C)(C)[C@]23CC[C@H]1C3
inactive: Potency [1] | Potency [2] | Potency [3] | Potency [4] | Potency [5] | Potency [6] | Potency [7]

O=C(N/N=C/c1ccc([N+](=O)[O-])o1)c1ccc(O)cc1
inactive: Potency [2] | Potency [6] | Potency [7]
active: Potency [1] 13.3 µM | Potency [3] 9.44 µM | Potency [4] 8.41 µM | Potency [5] 8.41 µM

CN(C)C(=O)Nc1ccc(Oc2ccc(Cl)cc2)cc1
active: Potency [2] 63.3 µM | Potency [6] 30.6 µM
inactive: Potency [1] | Potency [3] | Potency [4] | Potency [5] | Potency [7]

O=C(O)c1ccc(CO)o1
inactive: Potency [1] | Potency [2] | Potency [3] | Potency [4] | Potency [5] | Potency [6] | Potency [7]

OCCSc1ccccc1
inactive: Potency [1] | Potency [2] | Potency [3] | Potency [4] | Potency [5] | Potency [6] | Potency [7]

Cc1oncc1C(=O)Nc1ccc(C(F)(F)F)cc1
inactive: Potency [1] | Potency [3] | Potency [4] | Potency [5] | Potency [7]
active: Potency [2] 39.9 µM | Potency [6] 770 nM and 1.06 µM

CCCC(=O)O[C@]1(C(=O)COC(=O)CC)CC[C@H]2[C@@H]3CCC4=CC(=O)CC[C@]4(C)[C@H]3[C@@H](O)C[C@@]21C
inactive: viability change, negative = cytotoxic [1] 2.61% [at 19 µM] | activity change, negative = inhibition [2] 4.64% [at 23.6 µM] | viability change, negative = cytotoxic [3] 10.6% [at 19 µM] | activity change, negative = cytotoxicity [4] 6.46% [at 19 µM] | activity, negative = inhibition [5] 2.05% [at 19 µM] | activation [6] -0.514% [at 19 µM] | viability change, negative = cytotoxic [7] -4.48% [at 19 µM]

CCOC(=O)c1ccccc1C
inactive: Potency [1] | Potency [2] | Potency [3] | Potency [4] | Potency [5] | Potency [6] | Potency [7]

Cc1ccc(S)cc1
inactive: Potency [1] | Potency [2] | Potency [3] | Potency [4] | Potency [5] | Potency [6] | Potency [7]

Fc1c(F)c(F)c(Br)c(F)c1F
inactive: Potency [1] | Potency [2] | Potency [3] | Potency [4] | Potency [5] | Potency [6] | Potency [7]

CCNC(=O)N1CCN(CCCC(c2ccc(F)cc2)c2ccc(F)cc2)CC1
inactive: Potency [8] | Potency [5] | Potency [10]
active: Potency [1] 18.8 µM

COC(=O)Nc1nc2ccc(C(=O)c3cccs3)cc2[nH]1
inactive: Potency [5] | Potency [7] | Potency [9]
active: Potency [8] 1.96 µM | Potency [2] 15.5 µM | Potency [3] 11.9 µM | Potency [10] 3.35 µM

CCCCC(CC)COC(=O)COc1ccc(Cl)cc1C (stereo unspecified)
inactive: Potency [1] | Potency [2] | Potency [3] | Potency [4] | Potency [5] | Potency [6] | Potency [7]

CN1CCN(c2c(F)cc3c(=O)c(C(=O)O)cn4c3c2OCN4C)CC1
inactive: viability change, negative = cytotoxic [1] 6.99% [at 19 µM] | activity change, negative = inhibition [2] 2.58% [at 23.6 µM] | viability change, negative = cytotoxic [3] 0.256% [at 19 µM] | activity change, negative = cytotoxicity [4] -2.88% [at 19 µM] | activity, negative = inhibition [5] 0.0919% [at 19 µM] | activation [6] -1.52% [at 19 µM] | viability change, negative = cytotoxic [7] 9.28% [at 19 µM]

CCOC(=N)CC(=O)OCC
inactive: Potency [1] | Potency [2] | Potency [3] | Potency [4] | Potency [5] | Potency [6] | Potency [7]

CC1CN(c2cc3c(cc2F)c(=O)c(C(=O)O)cn3-c2ccc(F)cc2F)CCN1 (stereo unspecified)
inactive: viability change, negative = cytotoxic [1] 4.3% [at 8.39 µM] | activity change, negative = inhibition [2] 1.15% [at 10.5 µM] | viability change, negative = cytotoxic [3] -1.43% [at 8.39 µM] | activity change, negative = cytotoxicity [4] 6.26% [at 8.39 µM] | activity, negative = inhibition [5] 9.29% [at 8.39 µM] | activation [6] -1.5% [at 8.39 µM] | viability change, negative = cytotoxic [7] 0.948% [at 8.39 µM]
